Reference: PubChem BioAssay (EPA / NIEHS)
Where “and” joins values, the source holds several entries; their conditions need not be identical. Identical values can stand only once. Records with an inconclusive call do not appear. Where a structure was tested more than once in an assay, its records may differ in their call. Calls of active or inactive are those of the source. Rule for the calls: active = hit-call score of the fitted dose curve at least 0.9, where 1 is the maximum; inconclusive = response in the unintended direction; inactive = score below 0.9.

The compounds below were run against human Retinoid X Receptor beta (RXRb), RXRB (gene 6257) (UniProt P28702) (assay: ATG_RXRb_TRANS: Attagene TRANS-FACTORIAL HepG2 Assay for human Retinoid X Receptor beta (RXRb) (AID 2283013)).
Experimental: ATG_TRANS is a cell-based, multiplexed-readout assay that uses HepG2, a human liver cell line, with measurements taken at 24 hours after chemical dosing in a 24-well plate.ATG_RXRb_TRANS is one of 30 assay component(s) measured or calculated from the ATG_TRANS assay. It is designed to make measurements of mRNA induction, a form of inducible reporter, as detected with fluorescence intensity signals by Reverse transcription polymerase chain reaction (RT-PCR) and Capillary electrophoresis technology.Data from the assay component ATG_RXRb_TRANS was analyzed into 1 assay endpoint. This assay endpoint, ATG_RXRb_TRANS, was analyzed in the positive analysis fitting direction relative to DMSO as the negative control and baseline of activity. Using a type of inducible reporter, measures of mRNA for gain-of-signal activity can be used to understand the reporter gene at the transcription factor-level as they relate to the gene RXRB. Furthermore, this assay endpoint can be referred to as a primary readout, because this assay has produced multiple assay endpoints where this one serves a reporter gene function. To generalize the intended target to other relatable targets, this assay endpoint is annotated to the nuclear receptor intended target family, where the subfamily is non-steroidal.
Human liver HepG2 cells are transiently transfected with multiple reporter transcription units (MRTUs) in 6-well plates using FuGene 6 reagent (Roche; 3 ml FuGene/1 mg DNA). The MRTU constructs are regulated by a cis-regulating element (promoter). […] A major difference between the CIS and TRANS system is that in CIS activities of endogenous TFs are measured, whereas the TRANS assay evaluates changes in activities of exogenous, chimeric NR-Gal4 proteins. […] At the end of 24 hour incubation, total RNA was isolated using TriZol reagent (Invitrogen). The isolated RNA is then reverse-transcribed using oligo(dT) primer and Mo-MLV reverse transcriptase (Invitrogen) with DNAse I (Ambion) treatment for 30 min. The one-tenth of the produced cDNA was amplified by PCR using Taq DNA polymerase (Invitrogen) and two reporter sequence-specific primers. The PCR products were fluorescently labeled by primer extension with 6-arboxyfluorescein (6-FAM) 5'-labeled reporter sequence-specific primer (2 min at 95 C, 20 s at 68 C and 10 min at 72 C) and these products were digested with 5U of HpaI (New England Biolabs) for 2h at 37 C. The fragments were purified using Qiaquick PCR columns (Qiagen), analyzed on an ABI 3130xL genetic analyzer (Applied Biosystems) with peak positions identified by using a set of X-rhodamine (ROX)-labeled MapMarker1000 molecular weight standards (BioVentures). The raw capillary electrophoresis data was processed using Attagraph software (Attagene).

Chain of human Retinoid X Receptor beta (RXRb), RXRB (gene 6257) (P28702 whole entry, looked up): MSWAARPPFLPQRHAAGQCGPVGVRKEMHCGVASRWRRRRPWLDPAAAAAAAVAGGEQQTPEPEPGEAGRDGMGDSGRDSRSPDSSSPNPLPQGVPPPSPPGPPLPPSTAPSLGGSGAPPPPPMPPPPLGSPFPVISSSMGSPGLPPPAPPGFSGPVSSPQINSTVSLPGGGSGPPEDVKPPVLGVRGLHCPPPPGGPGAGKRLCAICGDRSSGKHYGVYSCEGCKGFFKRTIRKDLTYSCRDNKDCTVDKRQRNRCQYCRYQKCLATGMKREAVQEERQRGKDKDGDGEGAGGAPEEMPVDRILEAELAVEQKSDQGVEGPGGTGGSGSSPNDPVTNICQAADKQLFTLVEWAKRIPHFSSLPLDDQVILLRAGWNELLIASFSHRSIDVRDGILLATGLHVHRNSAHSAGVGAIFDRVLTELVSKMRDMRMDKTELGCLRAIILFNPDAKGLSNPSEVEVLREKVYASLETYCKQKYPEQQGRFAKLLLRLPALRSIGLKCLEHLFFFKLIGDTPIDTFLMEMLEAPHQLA

Structure (SMILES)	outcome	AC50
COc1nc(C)nc(NC(=O)NS(=O)(=O)c2ccccc2Cl)n1	inactive	–
CC(C)C1(C)N=C(c2nc3ccccc3cc2C(=O)O)NC1=O (stereo not given)	inactive	–
CON(C)C(=O)Nc1ccc(Cl)c(Cl)c1	inactive	–
CCON=C(CC)C1=C(O)CC(c2c(C)cc(C)cc2C)CC1=O (stereo not given)	inactive	–
CC1COC(Cn2cncn2)(c2ccc(Oc3ccc(Cl)cc3)cc2Cl)O1 (stereo not given)	inactive	–
COc1nc(C)nc(NC(=O)NS(=O)(=O)c2ccccc2CCC(F)(F)F)n1	inactive	–
CO/C=C(/C(=O)OC)c1ccccc1Oc1cc(Oc2ccccc2C#N)ncn1	inactive	–
CC(C)(C)c1ccc(CSc2cnn(C(C)(C)C)c(=O)c2Cl)cc1	inactive	–
Cc1c(F)c(F)c(COC(=O)C2C(/C=C(\Cl)C(F)(F)F)C2(C)C)c(F)c1F (stereo not given)	inactive	–
CCCCOC(=O)c1ccccc1C(=O)OCCCC	inactive	64.6 µM (active) and 65.2 µM (active) and 68.9 µM (active)
N#CC(CCc1ccc(Cl)cc1)(Cn1cncn1)c1ccccc1 (stereo not given)	inactive	–
O=C(O)COc1nc(Cl)c(Cl)cc1Cl	inactive	–
COC(=O)C=C(C)OP(=O)(OC)OC	inactive	–
CCCC1COC(Cn2cncn2)(c2ccc(Cl)cc2Cl)O1 (stereo not given)	inactive	–
CCOC(=O)CC(SP(=S)(OC)OC)C(=O)OCC (stereo not given)	inactive	63.4 µM (active)
Oc1ccccc1-c1ccccc1	–	56.3 µM (active) and 26.8 µM (active)
CCCN(CCC)c1c([N+](=O)[O-])cc(S(N)(=O)=O)cc1[N+](=O)[O-]	inactive	–
C=CCC1=C(C)C(OC(=O)C2C(C=C(C)C)C2(C)C)CC1=O (stereo not given)	inactive	22.1 µM (active)
OC(c1ccc(Cl)cc1)(c1cncnc1)c1ccccc1Cl (stereo not given)	inactive	–

Structure (SMILES)	outcome	AC50
O=C(O)c1nc(Cl)ccc1Cl	inactive	–
COc1ccc(C(c2ccc(OC)cc2)C(Cl)(Cl)Cl)cc1	inactive	–
C=CC1(C)OC(=O)N(c2cc(Cl)cc(Cl)c2)C1=O (stereo not given)	inactive	–
CC(Oc1ccc(Cl)cc1Cl)C(=O)O (stereo not given)	inactive	–
COc1cnc(OC)n2nc(NS(=O)(=O)c3c(OCC(F)F)cccc3C(F)(F)F)nc12	inactive	–
COP(N)(=O)SC (stereo not given)	inactive	–
CC1=C(C(=O)Nc2ccccc2)SCCO1	inactive	–
COP(=S)(OC)Oc1nc(Cl)c(Cl)cc1Cl	inactive	–
O=C(Nc1ccccc1)Nc1ccnc(Cl)c1	inactive	–
CNC(=S)S	inactive	–
CCNc1nc(Cl)nc(NC(C)C)n1	inactive	–
COC(=O)C(C)Oc1ccc(Oc2ccc(Cl)cc2Cl)cc1 (stereo not given)	inactive	–
COC(=O)N(OC)c1ccccc1COc1ccn(-c2ccc(Cl)cc2)n1	inactive	–
CCCCC(CC)COC(=O)c1ccccc1C(=O)OCC(CC)CCCC (stereo not given)	inactive	–
CCCCNC(=O)OCC#CI	inactive	–
CCOC(=O)C(Cl)Cc1cc(-n2nc(C)n(C(F)F)c2=O)c(F)cc1Cl (stereo not given)	inactive	–
N#Cc1cc(Br)c(O)c(Br)c1	inactive	–
CN(C)C(=S)SSC(=S)N(C)C	inactive	–
